Assay outcomes as filed in PubChem BioAssay.
T cruzi growth-1: T. cruzi intracellular proliferation inhibitors, primary screen, cell-based, beta-gal Tulahuen parasites, NIH3T3 host, luminescence; T. cruzi beta-gal in NIH3T3, GalScreen luminescence, 90 h; inhibition, % at 8.34 µM; hit rate 5.9% among 77,000; AID 624255, 2012;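 active = mean inhibition above about 93%, with at least 55% of replicates each passing it, limit read from the data, passing the limit was not always enough; inconclusive = only one of those two conditions holds; inactive = neither condition holds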
Pf Dd2 growth: P. falciparum Dd2 growth inhibitors, primary screen, SYBR Green fluorescence, single dose replicates; hit rate 2.3% among 94,000; 72 h; hits give low values; activity change, % at 10 µM; in the data active = activity change below about -80%; inconclusive = no clear call, values can overlap the other calls
C diff HTS: C. difficile growth inhibitors, primary screen, HTS; Clostridium difficile clinical isolate growth, OD600, 24 h; hits give low values; growth activity, negative = inhibition, % at 16 µg/mL (by protocol); hit rate 0.25% among 86,000; AID 1259249, 2017;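 active = mean growth activity at or below -80% and every replicate also at or below -80%; inconclusive = mean at or below -80% but some replicate above -80%; inactive = mean growth activity above -80%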
T cruzi growth-2: T. cruzi intracellular proliferation inhibitors, confirmation, cell-based, NIH3T3 host, beta-gal parasite, luminescence, cherry-pick. shares compounds with T cruzi growth-1. T. cruzi beta-gal in NIH3T3, GalScreen luminescence, 90 h. inhibition, % at 8.35 µM. hit rate 72% among 5,600;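 active = mean replicate inhibition above about 95% and at least 55% of replicates individually reaching it, limit read from the data; inconclusive = only one of the two criteria is met; inactive = neither criterion is met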
T cruzi growth-3: inhibitors of intracellular T. cruzi replication, confirmation, NIH3T3 host cells, beta-gal parasites, cherry-pick, set 2; T. cruzi beta-gal in NIH3T3, GalScreen luminescence, 90 h; hit rate 21% among 5,600; shares compounds with T cruzi growth-1; AID 651740, 2012; inhibition, % at 2.09 µM;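 active = mean inhibition above about 95%, with at least 55% of replicates also reaching it, limit read from the data; inconclusive = meets just one of the two conditions; inactive = meets neither condition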
NIH3T3 tox: cytotoxicity in mouse NIH/3T3 fibroblasts, confirmation, cytotoxicity control for T. cruzi proliferation inhibitor project, cell-based, cherry-pick, single point. shares compounds with T cruzi growth-1. AID 651742, 2012. NIH/3T3 viability, CellTiter-Glo ATP luminescence, 90 h. hit rate 14% among 5,600. cytotoxicity (signal decrease), % at 8.35 µM;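 active = mean signal decrease across replicates above about 35% based on untreated-well scatter, with enough replicates individually passing, limit read from the data; inconclusive = no rule stated though some were filed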
NIH3T3 tox 2: NIH/3T3 fibroblast cytotoxicity, confirmation, cytotoxicity control, cell-based, cherry-pick, single point, set 2; shares compounds with T cruzi growth-1; NIH/3T3 viability, CellTiter-Glo ATP luminescence, 90 h; inhibition, % at 24.9 µM; hit rate 56% among 5,600; AID 651744, 2012;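 active = mean loss of cell viability signal at or above a set limit, and enough replicates individually reaching it; inconclusive = meets only the mean limit or only the replicate share; inactive = meets neither condition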
Of the large screens only hits and unclear results are named; the others gave an inactive call (follow-up assays come after a bar, where shown). The list is not random: actives were taken first. Their share in the collection is about 6.8%.

OC[C@H]1[C@@H](c2ccc(C3=CCCC3)cc2)[C@@H]2CN(Cc3ccncc3)CCCCN12	none
COc1ccc(NC(=O)N(C)C[C@@H]2OCCCC[C@@H](C)Oc3ccc(NC(=O)Nc4ccc(C(F)(F)F)cc4)cc3C(=O)N([C@@H](C)CO)C[C@H]2C)cc1	none
C[C@@H]1CCCCO[C@@H](CN(C)S(=O)(=O)c2ccc(F)cc2)[C@@H](C)CN([C@H](C)CO)C(=O)c2cc(NS(=O)(=O)c3cccs3)ccc2O1	none
CCCC#Cc1ccc([C@H]2[C@@H](C#N)N(C(=O)CN3CCOCC3)[C@@H]2CO)cc1	T cruzi growth-1 105 | T cruzi growth-2 98 | T cruzi growth-3 inactive | NIH3T3 tox inactive | NIH3T3 tox 2 inactive
Cc1noc(C)c1NC(=O)N(C)C[C@@H]1Oc2ccc(NS(=O)(=O)c3c(C)noc3C)cc2CC(=O)N([C@H](C)CO)C[C@@H]1C	none
C[C@@H]1CN([C@H](C)CO)C(=O)c2cc(NC(=O)Nc3cccc4ccccc34)ccc2O[C@@H](C)CCCCO[C@@H]1CN(C)Cc1ccncc1	none
CCC(=O)N1CCCCN2[C@@H](CO)[C@H](c3ccc(-c4cccc(C#N)c4)cc3)[C@@H]2C1	T cruzi growth-1 107.2 | T cruzi growth-2 inactive | T cruzi growth-3 inactive | NIH3T3 tox inactive | NIH3T3 tox 2 61.4
C[C@@H]1CN([C@H](C)CO)S(=O)(=O)c2ccc(C#CC3CC3)cc2O[C@@H]1CN(C)C(=O)Nc1cc(F)ccc1F	T cruzi growth-1 104.5 (no result: C diff HTS) | T cruzi growth-2 108.7 | T cruzi growth-3 inactive | NIH3T3 tox inactive | NIH3T3 tox 2 inactive
CN1CCN(C(=O)C[C@@H]2C[C@H]3c4cc(NC(=O)Nc5ccccc5F)ccc4O[C@H]3[C@@H](CO)O2)CC1	none
Cc1ccc(S(=O)(=O)Nc2ccc3c(c2)C(=O)N([C@@H](C)CO)C[C@@H](C)[C@@H](CN(C)S(=O)(=O)c2c(C)noc2C)OCCCC[C@@H](C)O3)cc1	T cruzi growth-1 98.2 | T cruzi growth-2 107.1 | T cruzi growth-3 inactive | NIH3T3 tox inactive | NIH3T3 tox 2 inactive
C[C@H](CO)N1C[C@H](C)[C@@H](CN(C)C(=O)CC2CC2)Oc2cc(C#C[C@@H](C)O)ccc2S1(=O)=O	none (no result: Pf Dd2 growth)
C[C@H](CO)N1C[C@H](C)[C@H](CN(C)CC2CC2)OCCCC[C@H](C)Oc2ccc(NC(=O)Nc3ccccc3)cc2C1=O	T cruzi growth-1 98 | T cruzi growth-2 104 | T cruzi growth-3 inactive | NIH3T3 tox inactive | NIH3T3 tox 2 inactive
O=C(Nc1cc(F)ccc1F)N1CCCCN2[C@@H](CO)[C@H](c3ccc(-c4ccncc4)cc3)[C@@H]2C1	none
CCCc1cn(CC[C@@H]2CC[C@H](NS(=O)(=O)c3ccc(-c4ccccc4)cc3)[C@@H](CO)O2)nn1	none
OC[C@H]1[C@H](c2ccc(C#Cc3ccccc3)cc2)[C@H]2CN(Cc3cncnc3)CCCCN21	T cruzi growth-1 104 | T cruzi growth-2 107 | T cruzi growth-3 inactive | NIH3T3 tox inactive | NIH3T3 tox 2 103
C[C@H](CO)N1C[C@H](C)[C@@H](CN(C)C)Oc2cc(/C=C/c3ccccc3)ccc2S1(=O)=O	none
CC(C)CC#Cc1ccc2c(c1)O[C@H](CN(C)C(=O)C1CCCCC1)[C@@H](C)CN([C@H](C)CO)S2(=O)=O	T cruzi growth-1 118 | T cruzi growth-2 106 | T cruzi growth-3 107 | NIH3T3 tox inactive | NIH3T3 tox 2 105
CCCC#Cc1ccc2c(c1)O[C@@H](CN(C)C(=O)CC1CC1)[C@H](C)CN([C@H](C)CO)S2(=O)=O	T cruzi growth-1 112 | T cruzi growth-2 100 | T cruzi growth-3 inactive | NIH3T3 tox inactive | NIH3T3 tox 2 24
COCCNC(=O)[C@H]1[C@H](CO)[C@H]2Cn3c(ccc(-c4cccc(F)c4)c3=O)[C@@H]1N2C(=O)NC(C)C	none (no result: Pf Dd2 growth)
COc1ccc(NC(=O)N(C)C[C@H]2Oc3c(NC(=O)Nc4ccc(F)cc4)cccc3C(=O)N([C@H](C)CO)C[C@H]2C)cc1	none
CN(C)C(=O)C[C@@H]1C[C@H]2c3cc(NS(=O)(=O)c4ccc(F)cc4)ccc3O[C@H]2[C@@H](CO)O1	T cruzi growth-1 inconclusive | T cruzi growth-2 inactive | T cruzi growth-3 inactive | NIH3T3 tox inactive | NIH3T3 tox 2 inactive
C[C@@H]1CN([C@H](C)CO)C(=O)c2cc(-c3ccc(F)cc3)cnc2O[C@H]1CN(C)C(=O)CN(C)C	none
CN(C)C(=O)C[C@H]1C[C@@H]2c3cc(NS(=O)(=O)c4ccc(F)cc4)ccc3O[C@@H]2[C@@H](CO)O1	none
O=S(=O)(c1ccccc1)N1CCCCN2[C@@H](CO)[C@H](c3ccc(-c4cncnc4)cc3)[C@@H]2C1	none
COc1ccc(CN(C)C[C@@H]2OCCCC[C@@H](C)Oc3ccc(NS(=O)(=O)c4ccc(Cl)cc4)cc3C(=O)N([C@H](C)CO)C[C@H]2C)cc1	T cruzi growth-1 inconclusive | T cruzi growth-2 105 | T cruzi growth-3 inactive | NIH3T3 tox inactive | NIH3T3 tox 2 103
C[C@@H]1CCCCO[C@H](CN(C)Cc2ccc(Cl)c(Cl)c2)[C@@H](C)CN([C@H](C)CO)C(=O)c2cc(NS(=O)(=O)c3cccs3)ccc2O1	T cruzi growth-1 116 | T cruzi growth-2 105 | T cruzi growth-3 inactive | NIH3T3 tox inactive | NIH3T3 tox 2 57
Cc1ccc(S(=O)(=O)N(C)C[C@H]2Oc3cc(-c4cccc(F)c4)ccc3S(=O)(=O)N([C@@H](C)CO)C[C@H]2C)cc1	T cruzi growth-1 118.8 | T cruzi growth-2 102.9 | T cruzi growth-3 inconclusive | NIH3T3 tox inactive | NIH3T3 tox 2 48.6
COc1ccccc1C#Cc1cnc2c(c1)C(=O)N([C@@H](C)CO)C[C@@H](C)[C@H](CN(C)C(=O)CC1CC1)O2	T cruzi growth-1 108 | T cruzi growth-2 112 | T cruzi growth-3 111 | NIH3T3 tox inactive | NIH3T3 tox 2 45
CC(=O)N(C)C[C@H]1[C@@H](c2ccc(-c3ccc(F)cc3)cc2)[C@@H](CO)N1C(C)=O	none
Cc1cc(C(=O)Nc2cccc3c2O[C@H](CN(C)Cc2ccc(C(=O)O)cc2)[C@@H](C)CN([C@H](C)CO)C3=O)n(C)n1	none (no result: T cruzi growth-1)
C/C=C/c1cnc2c(c1)C(=O)N([C@H](C)CO)C[C@H](C)[C@H](CN(C)S(=O)(=O)c1ccc(C)cc1)O2	none
COCC#Cc1ccc([C@@H]2[C@H]3CN(Cc4ccccc4F)CCCCN3[C@H]2CO)cc1	none
C[C@H]1CN([C@@H](C)CO)C(=O)c2cc(NS(=O)(=O)c3ccc(F)cc3)ccc2O[C@@H]1CN(C)Cc1ccc2c(c1)OCO2	none
C[C@H]1CN([C@@H](C)CO)C(=O)Cc2cc(NC(=O)Nc3cccc4ccccc34)ccc2O[C@@H]1CN(C)Cc1ccccc1	none
